Source: PubChem BioAssay
An excerpt weighted towards active compounds, which were near 2.5% of everything screened.
ASK1 primary – inhibitors of human ASK1 kinase | AlphaScreen MKK6 phosphorylation by ASK1, luminescence | inhibition, % at 7.44 µM | actives 0.99% (n = 22,000); in the data active = inhibition above about 35%;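 also: 0% = median of compound wells and 100% = no enzyme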
ULK1 primary – blocks human autophagy kinase ULK1; O75385; AlphaScreen Atg13 phosphorylation by ULK1, luminescence; inhibition, % at 5.96 µM; actives 1.9% (n = 30,000); in the data active = inhibition above about 43%;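 also: 0% = median of compound wells and 100% = no enzyme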
Target sequence (O75385 whole entry, looked up): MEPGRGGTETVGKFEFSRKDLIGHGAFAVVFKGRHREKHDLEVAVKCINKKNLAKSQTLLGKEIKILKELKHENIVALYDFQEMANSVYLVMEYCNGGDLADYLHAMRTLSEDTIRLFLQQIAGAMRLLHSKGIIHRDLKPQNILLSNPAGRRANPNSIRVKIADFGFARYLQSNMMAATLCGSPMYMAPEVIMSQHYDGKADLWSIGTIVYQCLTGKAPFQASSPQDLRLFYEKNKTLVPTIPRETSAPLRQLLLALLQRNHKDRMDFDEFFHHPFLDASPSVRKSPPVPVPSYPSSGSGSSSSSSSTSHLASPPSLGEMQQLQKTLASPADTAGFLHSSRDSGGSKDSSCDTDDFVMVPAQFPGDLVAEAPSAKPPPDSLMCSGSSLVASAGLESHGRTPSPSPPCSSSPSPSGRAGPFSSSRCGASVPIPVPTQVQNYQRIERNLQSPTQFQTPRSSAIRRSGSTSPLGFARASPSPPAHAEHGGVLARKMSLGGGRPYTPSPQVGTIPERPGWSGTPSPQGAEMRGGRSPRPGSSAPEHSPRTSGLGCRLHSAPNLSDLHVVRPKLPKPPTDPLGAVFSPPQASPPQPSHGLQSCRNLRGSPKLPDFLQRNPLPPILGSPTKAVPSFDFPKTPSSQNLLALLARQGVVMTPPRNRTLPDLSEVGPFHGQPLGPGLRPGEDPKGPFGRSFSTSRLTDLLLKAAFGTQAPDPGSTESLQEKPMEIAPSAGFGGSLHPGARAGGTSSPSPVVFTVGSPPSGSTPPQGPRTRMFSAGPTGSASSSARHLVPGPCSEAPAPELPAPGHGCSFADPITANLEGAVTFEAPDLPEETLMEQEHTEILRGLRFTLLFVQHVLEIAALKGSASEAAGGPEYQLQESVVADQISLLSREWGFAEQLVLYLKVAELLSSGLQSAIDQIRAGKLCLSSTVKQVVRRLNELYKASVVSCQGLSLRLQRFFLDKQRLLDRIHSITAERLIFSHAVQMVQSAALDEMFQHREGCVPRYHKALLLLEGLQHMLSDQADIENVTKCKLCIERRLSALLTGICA
TruHits interf – interferes with AlphaScreen TruHits signal in ASK1 counter-screen; shares compounds with ASK1 primary; AlphaScreen TruHits beads, signal interference counterscreen; IC50, µM; actives 20% (n = 220); AID 1159604;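 active = IC50 of 10 µM or lower in the counterscreen; inactive = IC50 above 10 µM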;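 also: loss of AlphaScreen light from TruHits beads alone with no ASK1 enzyme present; potency of signal reduction so a low IC50 flags an assay artifact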
Starred values were filed as active, the others as inactive; i = inactive; / = no result shown; ! = not confirmed by another sample.

SMILES	ASK1 primary	ULK1 primary	TruHits interf
CCCNc1nc(Nc2cccnc2)nc2c1ncn2-c1ccsc1	7	-1	/
CS(=O)(=O)c1cccc(CNc2cc(Nc3ccc(N4CCCC4=O)cc3)ncc2C(F)(F)F)c1	14	24	/
FC(F)(F)c1ccc(Cn2cnc3c(NC4CC4)nc(Nc4ccccc4)nc32)cc1	4	-34	/
CCN(CC)C(=O)C1CCCN(c2cc(C(=O)Nc3ccc(N4CCOCC4)cc3)ccn2)C1 (configuration not stated)	-36	60*	/
COc1cc2nc(Nc3nc4ccccc4n3C)nc(Nc3ccc(NC(C)=O)cc3)c2cc1OC	72*	-52	9.7*
CC(C)n1cnc2c(NCCOc3ccccc3)nc(-c3ccc(C(=O)N4CCN(C)CC4)cc3)nc21	-3	5	/
O=C(Nc1ccccc1)c1ccnc(N2CCC(N3CCOCC3)CC2)c1	-14	-11	/
O=C(Cc1cn(-c2ccc(Nc3ccncn3)nn2)c2ccccc12)Nc1ccccc1	-4	9	/
c1ccc2c(c1)OCC(c1nc(N3CCOCC3)c3cc(-c4cn[nH]c4)ccc3n1)O2 (configuration not stated)	37*	-50	>19
Cc1cnc(NCCCN2CCCC2=O)nc1NCCCN1CCCC1=O	-2	1	/
Oc1ccc(CCNc2nc(Nc3ncccn3)nc3nc[nH]c23)cc1	-6	8	/
C=CCN1CCN(c2c(NC(=O)c3ccc(Br)o3)cccc2-c2ccc(F)cc2)CC1	21	-10	/
FC(F)(F)c1ccc(Cn2cnc3c(Nc4ccc5c(c4)OCO5)nc(Nc4ccc(N5CCOCC5)cc4)nc32)cc1	62*	3	i
O=C(NCCO)c1cnc(Br)s1	5	3	/
COc1cc(Nc2nc(Nc3cc(OC)c(OC)c(OC)c3)c3ncn(Cc4ccc(C(F)(F)F)cc4)c3n2)cc(OC)c1OC	19	-19	/
CN(C)C(=O)Cc1ccc(S(C)(=O)=O)cc1	/	-10	/
CNC(=O)c1cccc(Nc2cc(Nc3ccc(N4CCOCC4)cc3OC)ncc2C(F)(F)F)c1	21	18	/
COc1cc2nc(Nc3ccc(N4CCOCC4)cc3)nc(NCc3cccc(C(F)(F)F)c3)c2cc1OC	52*!	-15	6.2*
Nn1cnnc1N/N=C/c1cccc2ccccc12	/	60*	/
O=C(NCCN1CCOCC1)c1ccccc1Nc1ccnc(Nc2ccc(N3CCOCC3)cc2)c1	-10	-3	/
Cc1cnc(Nc2ccc(-n3ccnc3)cc2)nc1NCCOc1ccccc1	11	34	/
NS(=O)(=O)c1ccc(Nc2nccc(-c3ccc(Cl)cc3)n2)cc1	27	5	/
FC(F)(F)c1ccc(Cn2cnc3c(NCc4nc5ccccc5[nH]4)nc(N4CCC(N5CCOCC5)CC4)nc32)cc1	-7	-10	/
Cc1cc(NC2CCN(Cc3ccccc3)CC2)nc(Nc2ccc(N3CCOCC3)cc2)n1	40*	6	i
COc1cccc(CCC(=O)NCCNC2CCNC(=O)c3[nH]ccc32)c1 (configuration not stated)	-1	-1	/
SMILES	ASK1 primary	ULK1 primary	TruHits interf
COc1ccc(-c2nc(Nc3ccc(NC(C)=O)cc3)c3ncn(C(C)C)c3n2)cc1	6	36	/
CC(C)n1cnc2c(Nc3ccc4c(c3)OCO4)nc(Nc3ccc(N4CCOCC4)cc3)nc21	36*	12	>20
Cc1cnc(Nc2ccc(N3CCOCC3)cc2)nc1NCCCN1CCCC1=O	-7	44*	/
COc1c(-c2cnn(C)c2)ccc2cnc(Nc3ccc(-n4cnc(N5CCOCC5)n4)cc3)nc12	42*	83*	>19
Cc1ncn(-c2ccc(Nc3ncc4cccc(-c5cncnc5)c4n3)cc2)n1	10	14	/
c1ccc(Nc2nc(-c3csc4ccccc34)nc3c2ncn3-c2ccccc2)cc1	7	4	/
CCOC(=O)c1c(C)[nH]c2ccc(Oc3nc(OC)cc(OC)n3)cc12	/	1	/
Cc1[nH]ncc1-c1cc(F)cc(-c2ccnc(Nc3ccc(-n4cnc(C(F)(F)F)n4)cc3)n2)c1	25	-2	/
Cc1ccc(-c2ncn(-c3ccc(Nc4nccc(-c5cncc6ccccc56)n4)cc3)n2)cn1	38*	4	>19
c1ccc(-c2cc(NC3CC3)nc(-c3ccccn3)n2)cc1	/	-12	/
Oc1ccc(CCNc2nc(Nc3ccccc3)nc3nc[nH]c23)cc1	-26	36	/
Cc1cncc(NC(=O)c2cc(N(C)C)cc(-n3cc(NC(=O)Nc4ccccc4Cl)cn3)c2)c1	5	-19	/
COc1cc2nc(Nc3nc4ccccc4n3C)nc(Nc3ccc(N4CCOCC4)cc3)c2cc1OC	67*	-13	i
Cn1c(=O)[nH]c(N2CCc3ccccc3C2)c(Cc2ccc(C#N)cc2)c1=O	/	12	/
COc1cc2nc(NCc3ccc4c(c3)OCO4)nc(Nc3ccc(N4CCOCC4)cc3)c2cc1OC	51*	0	6.3*
OC1CCN(c2ccc(Nc3nccc(-c4cc(F)cc(N5CCN(C6CC6)CC5)c4)n3)cc2)CC1	41*	55*	>19
Cn1cc(-c2nc(Nc3ccc(N4CCOCC4)cc3)ncc2F)cn1	-22	20	/
O=C(Nc1ccc(-c2cn[nH]c2)cc1)N(CCO)Cc1ccccc1	-13	0	/
COc1cc2nc(NC3CCN(Cc4ccccc4)CC3)nc(Nc3ccc(N4CCOCC4)cc3)c2cc1OC	39*	14	8.3*
COc1ccc(C(=O)c2oc3cc(NC(C)=O)ccc3c2C)cc1	/	-12	/
CCOc1ccc(-c2cc(=O)c3ccc(NC(=O)c4cccc(OC)c4)cc3o2)cc1	/	0	/
Nc1nccc(-c2ccc3nc(CCOc4ccc(CC(=O)NC5CC5)cc4)[nH]c3c2)n1	6	11	/
CC(C)N(CCNC(=O)c1cncc(-c2cccc(N)c2)c1)C(C)C	-5	-12	/
COc1ccc(-c2cncc(C(=O)NCCN(C(C)C)C(C)C)c2)cn1	-1	-2	/
CC(C)N(CCNc1ccnc(Nc2ccnn2C)n1)C(C)C	-28	-13	/
COc1ccc(-c2cccc3cnc(Nc4ccc(-n5cnc(-c6ccc(C)nc6)n5)cc4)nc23)cc1F	-3	-11	/
COc1cc2nc(Oc3ccccc3)nc(Nc3ccc(N4CCOCC4)cc3)c2cc1OC	2	-15	/
